From PubChem BioAssay (EPA / NIEHS)
Inconclusive results are not listed. The source made the active and inactive calls. How the source made its calls: active means hit-call score of the fitted dose curve at least 0.9, where 1 is the maximum; inconclusive means response in the unintended direction; inactive means score below 0.9.

The molecules below were run against Retinoic acid receptor RXR-alpha (Homo sapiens) (UniProt P19793) (assay: ATG_RXRa_TRANS: Attagene TRANS-FACTORIAL HepG2 Assay for human Retinoid X Receptor alpha (RXRa) (AID 2283012)).
Method in brief: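 HepG2 cells transiently transfected with GAL4-UAS reporter units and chimeric RXRa-Gal4 protein, treated 24 h. Reporter mRNA measured by RT-PCR, fluorescent labelling, HpaI digestion and capillary electrophoresis. Induction fitted against DMSO.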

Chain of Retinoic acid receptor RXR-alpha (Homo sapiens) (P19793 whole entry, looked up, the tested form may be a part): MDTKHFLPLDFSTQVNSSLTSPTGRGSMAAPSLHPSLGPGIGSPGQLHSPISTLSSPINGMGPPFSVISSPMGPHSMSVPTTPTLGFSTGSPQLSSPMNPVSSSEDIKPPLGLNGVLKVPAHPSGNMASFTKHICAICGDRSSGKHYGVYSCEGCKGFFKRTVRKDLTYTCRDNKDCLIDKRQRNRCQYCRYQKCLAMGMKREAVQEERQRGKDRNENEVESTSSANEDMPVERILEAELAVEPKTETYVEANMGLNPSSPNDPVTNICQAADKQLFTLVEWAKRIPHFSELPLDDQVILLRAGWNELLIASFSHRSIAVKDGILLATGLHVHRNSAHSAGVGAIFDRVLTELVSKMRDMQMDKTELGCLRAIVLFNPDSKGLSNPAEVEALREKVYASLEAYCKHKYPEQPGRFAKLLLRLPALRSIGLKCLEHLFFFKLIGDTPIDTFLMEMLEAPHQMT

outcome, inactive:
COC(=O)C=C(C)CCC=C(C)C, C[C@H]1O[C@@H](O[C@H]2[C@@H](O)C[C@H](O[C@H]3[C@@H](O)C[C@H](O[C@H]4CC[C@@]5(C)[C@H](CC[C@@H]6[C@@H]5C[C@@H](O)[C@]5(C)[C@@H](C7=CC(=O)OC7)CC[C@]65O)C4)O[C@@H]3C)O[C@@H]2C)C[C@H](O)[C@@H]1O, CC(C)(N=C=O)c1cccc(C(C)(C)N=C=O)c1, CCCCCc1ccco1, C#CC(C)(O)CC(C)C (stereo not drawn), CCCCCCCCN1CCCC1=O, C[Si]1(C)O[Si](C)(C)O[Si](C)(C)O1, O=C1OC(=O)c2c(Br)c(Br)c(Br)c(Br)c21, OCC(O)c1ccccc1 (stereo not drawn), CN1CCOCC1, CCCCCCCCCCCCCCN(CCO)CCO, CCCCCC(=O)CC, COC(=O)c1ccc(OC)cc1, CCCC(O)C(O)CO (stereo not drawn), CC(O)C1CCCCC1 (stereo not drawn), CCCC(C)C(O)CC (stereo not drawn), CC(=O)C(C)O (stereo not drawn), OCCOCCN1CCN(C2=Nc3ccccc3Sc3ccccc32)CC1, FC(F)(F)COCC(F)(F)F, CC(C)(C)CC(C)(C)c1ccc(OCCOCC[N+](C)(C)Cc2ccccc2)cc1, CCc1ccc(O)cc1, CC(=O)O[C@@H]1CC2CCC1(C)C2(C)C (stereo partly drawn), COC(=O)c1ccc(C)cc1C1=NC(C)(C(C)C)C(=O)N1 (stereo not drawn) (tested in a mixture with another compound)

These molecules were tested against human Retinoid X Receptor beta (RXRb), RXRB (gene 6257) (UniProt P28702) (assay: ATG_RXRb_TRANS: Attagene TRANS-FACTORIAL HepG2 Assay for human Retinoid X Receptor beta (RXRb) (AID 2283013)).
Method in brief: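 HepG2 cells were transiently transfected with multiplexed GAL4-UAS reporters and a chimeric RXRb-Gal4 construct, then exposed for 24 h. Reporter mRNA was quantified by RT-PCR, FAM labeling, HpaI digestion and capillary electrophoresis; gain of signal was scored against DMSO.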

Chain of human Retinoid X Receptor beta (RXRb), RXRB (gene 6257) (P28702 whole entry, looked up, the tested form may be a part): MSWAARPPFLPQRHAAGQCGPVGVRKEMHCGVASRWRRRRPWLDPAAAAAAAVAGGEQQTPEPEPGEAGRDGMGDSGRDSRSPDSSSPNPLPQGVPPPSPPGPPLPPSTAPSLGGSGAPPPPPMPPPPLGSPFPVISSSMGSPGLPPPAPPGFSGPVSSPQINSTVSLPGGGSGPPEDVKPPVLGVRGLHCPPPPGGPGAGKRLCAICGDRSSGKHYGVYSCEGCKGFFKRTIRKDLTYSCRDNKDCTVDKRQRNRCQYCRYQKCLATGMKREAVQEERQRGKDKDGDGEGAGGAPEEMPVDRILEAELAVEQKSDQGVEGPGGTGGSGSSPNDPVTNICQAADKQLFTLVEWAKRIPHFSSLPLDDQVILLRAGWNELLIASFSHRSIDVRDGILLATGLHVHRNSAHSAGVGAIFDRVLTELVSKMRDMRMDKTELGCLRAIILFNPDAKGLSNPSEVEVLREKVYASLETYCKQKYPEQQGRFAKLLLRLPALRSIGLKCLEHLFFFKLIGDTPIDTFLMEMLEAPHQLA

outcome, inactive:
C[N+](C)(C)CCCCCC[N+](C)(C)C, Cc1cc(S(=O)(=O)O)ccc1N=Nc1c(O)ccc2ccccc12, CC(=O)Nc1ccc(C(=O)CCl)cc1, O=C(O)COCC(=O)O, CCCC(C)=O, CCc1ccc(O)c(OC)c1, CCCCCCCCCCCCS(=O)(=O)Cl, COC(=O)c1ccc([N+](=O)[O-])cc1, NC(=S)NNC(N)=S, CN(C)c1cccc(O)c1, Oc1ccc2cc(SSc3ccc4cc(O)ccc4c3)ccc2c1, CC=Cc1ccc(OCC)c(O)c1, C=COCCOCCOC=C, CCCCCCC(C)(C)S, CC(C)CCCCCCc1ccc(OCCOCCO)cc1
